This is part of a sample that, as a whole, favours compounds with a hit. Of some 83,000 tested, about 20% had one in any assay.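 Assay: single dose, 48 h. Readout: percent growth (0 = no net growth; negative = cell death). Active: <10.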 Active and inactive are the calls of the source.
Experiments:
Assay in all cases: NCI-60 one-dose screen, 48 h (100 = growth as untreated, 0 = no growth, -100 = all killed)
Details in all cases: 10 µM unless noted
HCT-15 colon = tested on: HCT-15 colon
HT29 colon = tested on: HT29 colon
SNB-75 CNS = tested on: SNB-75 CNS
U251 CNS = tested on: U251 CNS
PC-3 prostate = tested on: PC-3 prostate
SK-MEL-5 melanoma = tested on: SK-MEL-5 melanoma
UACC-62 melanoma = tested on: UACC-62 melanoma
LOX IMVI melanoma = tested on: LOX IMVI melanoma
SK-MEL-28 melanoma = tested on: SK-MEL-28 melanoma
SK-MEL-2 melanoma = tested on: SK-MEL-2 melanoma
EKVX NSCLC = tested on: EKVX NSCLC
SN12C renal = tested on: SN12C renal
UO-31 renal = tested on: UO-31 renal
TK-10 renal = tested on: TK-10 renal
ACHN renal = tested on: ACHN renal
CAKI-1 renal = tested on: CAKI-1 renal
A498 renal = tested on: A498 renal
CCRF-CEM leukemia = tested on: CCRF-CEM leukemia
MOLT-4 leukemia = tested on: MOLT-4 leukemia
SNB-19 CNS = tested on: SNB-19 CNS

Measured: growth

O=C(Nc1ccccc1)c1sc(-c2ccccc2)cc1O
inactive: HCT-15 colon 97.4% | HT29 colon 107% | SNB-75 CNS 82.6% | U251 CNS 98.5% | PC-3 prostate 95.2% | SK-MEL-5 melanoma 83.7% | UACC-62 melanoma 67% | LOX IMVI melanoma 109% | SK-MEL-28 melanoma 84.4% | SK-MEL-2 melanoma 105% | EKVX NSCLC 86.7% | SN12C renal 105% | UO-31 renal 86.5% | TK-10 renal 118% | ACHN renal 93.1% | CAKI-1 renal 90.6% | A498 renal 94.6% | CCRF-CEM leukemia 96.7% | MOLT-4 leukemia 95.2%

COc1cc(C#Cc2ccc(=O)oc2C#Cc2ccccc2)cc(OC)c1OC
active: LOX IMVI melanoma -61% | CCRF-CEM leukemia 3.76%
inactive: HCT-15 colon 61.4% | HT29 colon 43.4% | SNB-75 CNS 77.1% | U251 CNS 83.8% | PC-3 prostate 86.2% | SK-MEL-5 melanoma 56.7% | UACC-62 melanoma 80.3% | SK-MEL-28 melanoma 23.1% | SK-MEL-2 melanoma 104% | EKVX NSCLC 115% | SN12C renal 16% | UO-31 renal 76.6% | ACHN renal 89.3% | CAKI-1 renal 96.3% | A498 renal 119% | MOLT-4 leukemia 33.4%

O=C(CSc1nnc2sc(Nc3cccc(Cl)c3)nn12)c1ccc(F)cc1
inactive: HCT-15 colon 92.3% | HT29 colon 90.5% | SNB-75 CNS 104% | U251 CNS 97.9% | PC-3 prostate 85% | UACC-62 melanoma 82.7% | LOX IMVI melanoma 91.7% | SK-MEL-28 melanoma 104% | SK-MEL-2 melanoma 102% | EKVX NSCLC 94.8% | SN12C renal 98.9% | UO-31 renal 78.8% | TK-10 renal 114% | ACHN renal 96% | CAKI-1 renal 71.3% | A498 renal 103% | CCRF-CEM leukemia 91.1% | MOLT-4 leukemia 71.3%

COc1ccc(-c2cc(-c3cc(OC)c(OC)c(OC)c3)c(C#N)c(=O)n2CCCCCC(=O)NO)cc1
inactive: HCT-15 colon 71.7% | HT29 colon 101% | SNB-75 CNS 70.1% | U251 CNS 81.9% | PC-3 prostate 89.4% | SK-MEL-5 melanoma 91.4% | UACC-62 melanoma 93.3% | LOX IMVI melanoma 78.7% | SK-MEL-28 melanoma 109% | SK-MEL-2 melanoma 102% | EKVX NSCLC 91.3% | SN12C renal 89.2% | UO-31 renal 62.4% | ACHN renal 88.3% | CAKI-1 renal 79.9% | A498 renal 54% | CCRF-CEM leukemia 85.7% | MOLT-4 leukemia 96.6%

C#Cc1cccc(Oc2ccc(NC(=O)CCl)cc2)c1
inactive: HT29 colon 34.5% [8.25 µM] | SNB-75 CNS 58.2% [8.25 µM] | U251 CNS 32.9% [8.25 µM] | PC-3 prostate 61.7% [8.25 µM] | UACC-62 melanoma 26% [8.25 µM] | SK-MEL-28 melanoma 91.8% [8.25 µM] | SK-MEL-2 melanoma 61.8% [8.25 µM] | EKVX NSCLC 82.3% [8.25 µM] | SN12C renal 37.6% [8.25 µM] | UO-31 renal 52.8% [8.25 µM] | TK-10 renal 93% [8.25 µM] | ACHN renal 70.1% [8.25 µM] | CAKI-1 renal 36.9% [8.25 µM] | A498 renal 102% [8.25 µM]
active: HCT-15 colon -29.8% [8.25 µM] | SK-MEL-5 melanoma 6.75% [8.25 µM] | LOX IMVI melanoma -27.1% [8.25 µM] | CCRF-CEM leukemia 2.35% [8.25 µM] | MOLT-4 leukemia 0.835% [8.25 µM]

CCCCCCCCCCCCCCCCOC(=O)c1c(C)[nH]c(/C=C2\N=C(c3ccc[nH]3)C=C2OC)c1C
inactive: HCT-15 colon 56.3% | HT29 colon 13.6% | SNB-75 CNS 51.4% | U251 CNS 41.7% | PC-3 prostate 45.6% | SK-MEL-28 melanoma 51.1% | EKVX NSCLC 68.3% | SN12C renal 55.9% | UO-31 renal 30.4% | TK-10 renal 18.8% | ACHN renal 48.8% | CAKI-1 renal 15.4% | A498 renal 33.9% | CCRF-CEM leukemia 50.4% | MOLT-4 leukemia 91.9%
active: SK-MEL-5 melanoma -80.8% | UACC-62 melanoma -15.3% | LOX IMVI melanoma -83.9% | SK-MEL-2 melanoma -25.9%

CCOC(=O)/C=C/c1c(C)[nH]c(=O)[nH]c1=O
active: ACHN renal 1.8%
inactive: HCT-15 colon 21.3% | HT29 colon 31.4% | SNB-75 CNS 110% | U251 CNS 81.2% | PC-3 prostate 80.9% | SK-MEL-5 melanoma 90.7% | UACC-62 melanoma 87.6% | LOX IMVI melanoma 82.6% | SK-MEL-28 melanoma 117% | SK-MEL-2 melanoma 30.1% | EKVX NSCLC 77.6% | SN12C renal 95.4% | UO-31 renal 102% | TK-10 renal 95.5% | CAKI-1 renal 63.8% | A498 renal 111% | CCRF-CEM leukemia 89.3% | MOLT-4 leukemia 61.3%

COc1cc(C2C3=C(COC3=O)N(CCO)c3cc4c(cc32)OCCO4)cc(OC)c1OC (stereo not given)
inactive: PC-3 prostate 14.3% | SK-MEL-28 melanoma 42.8% | SK-MEL-2 melanoma 58.5% | EKVX NSCLC 45.7% | SN12C renal 23.8% | UO-31 renal 54.3% | TK-10 renal 60.3% | ACHN renal 20.7% | CAKI-1 renal 41.3% | CCRF-CEM leukemia 13.2%
active: HCT-15 colon 6.81% | HT29 colon -25.4% | SNB-75 CNS -5.04% | SNB-19 CNS 7.63% | U251 CNS 9.63% | A498 renal -28.8% | MOLT-4 leukemia 8.21%

CO[C@H](C(=O)[C@@H](O)[C@@H](C)O)[C@@H]1Cc2cc3cc(O[C@H]4C[C@@H](O[C@H]5C[C@@H](O)[C@H](O)C(C)O5)[C@H](O)C(C)O4)c(C)c(O)c3c(O)c2C(=O)[C@H]1O[C@H]1C[C@@H](O[C@H]2C[C@@H](O[C@H]3C[C@@H](OC)[C@H](O)C(C)O3)[C@@H](O)C(C)O2)C(O)(O)C(C)O1 (stereo not given in full)
inactive: HCT-15 colon 34.2% | PC-3 prostate 19.4% | EKVX NSCLC 18% | TK-10 renal 12.1% | CCRF-CEM leukemia 34.2% | MOLT-4 leukemia 18%
active: HT29 colon -0.578% | SNB-75 CNS -41.6% | U251 CNS 9.8% | SK-MEL-5 melanoma -51.5% | UACC-62 melanoma -43.5% | SK-MEL-28 melanoma -15.5% | SK-MEL-2 melanoma -79.2% | SN12C renal 8.08% | UO-31 renal 3.17% | ACHN renal 0.683% | CAKI-1 renal 6.9% | A498 renal -35.7%

Cc1ccc(N=Nc2c(N)nn(-c3ccccc3)c2N)cc1
inactive: HCT-15 colon 21% | HT29 colon 11.7% | SNB-75 CNS 32.6% | U251 CNS 28.2% | PC-3 prostate 56.7% | UACC-62 melanoma 31.5% | LOX IMVI melanoma 47.1% | SK-MEL-28 melanoma 56.8% | SK-MEL-2 melanoma 41.2% | EKVX NSCLC 29.9% | SN12C renal 45.4% | UO-31 renal 45.1% | TK-10 renal 43.6% | ACHN renal 47.6% | A498 renal 49.9% | MOLT-4 leukemia 23.5%
active: SK-MEL-5 melanoma -18.6% | CAKI-1 renal -2.05% | CCRF-CEM leukemia 8.89%

COc1cc(/C=N/Nc2ccccc2F)cc(OC)c1OC
inactive: HCT-15 colon 89.2% | HT29 colon 93.6% | SNB-75 CNS 103% | U251 CNS 93.3% | PC-3 prostate 88.7% | SK-MEL-5 melanoma 102% | UACC-62 melanoma 65.7% | LOX IMVI melanoma 65.7% | SK-MEL-28 melanoma 110% | SK-MEL-2 melanoma 90.2% | EKVX NSCLC 87.4% | SN12C renal 97.1% | UO-31 renal 68.8% | TK-10 renal 157% | ACHN renal 81.3% | CAKI-1 renal 50.8% | A498 renal 92.8% | CCRF-CEM leukemia 75.2% | MOLT-4 leukemia 83.9%

O=C(CCCCl)NNc1nccc(Nc2ccc(S(=O)(=O)Nc3ccncc3)cc2)n1
inactive: HCT-15 colon 103% | HT29 colon 102% | SNB-75 CNS 93.2% | U251 CNS 103% | PC-3 prostate 93% | SK-MEL-5 melanoma 105% | UACC-62 melanoma 102% | LOX IMVI melanoma 98% | SK-MEL-28 melanoma 107% | SK-MEL-2 melanoma 92.7% | EKVX NSCLC 105% | SN12C renal 102% | UO-31 renal 92.2% | TK-10 renal 85.8% | ACHN renal 104% | CAKI-1 renal 93.9% | A498 renal 110% | CCRF-CEM leukemia 116% | MOLT-4 leukemia 112%

C/C(C=O)=C\c1ccc2c(c1)OCO2
inactive: HCT-15 colon 108% | HT29 colon 110% | SNB-75 CNS 102% | U251 CNS 107% | PC-3 prostate 104% | SK-MEL-5 melanoma 105% | UACC-62 melanoma 105% | LOX IMVI melanoma 96.7% | SK-MEL-2 melanoma 109% | EKVX NSCLC 102% | SN12C renal 110% | UO-31 renal 102% | TK-10 renal 90.7% | ACHN renal 113% | A498 renal 68% | MOLT-4 leukemia 116%
active: CCRF-CEM leukemia -5.12%

CN1C(=O)/C(=C/c2ccc(C(=O)Nc3ncc(Cc4ccc(F)cc4)s3)cc2)SC1=S
inactive: HCT-15 colon 22.4% | HT29 colon 29.5% | SNB-75 CNS 40.3% | U251 CNS 65.2% | PC-3 prostate 52.4% | SK-MEL-5 melanoma 17.6% | LOX IMVI melanoma 15.4% | SK-MEL-28 melanoma 58% | SK-MEL-2 melanoma 71.2% | EKVX NSCLC 48.4% | SN12C renal 61.8% | UO-31 renal 46.5% | TK-10 renal 53.5% | ACHN renal 28% | CAKI-1 renal 16.3% | A498 renal 35% | CCRF-CEM leukemia 47.8% | MOLT-4 leukemia 39.6%
active: UACC-62 melanoma 9.34%

C=C1C(=O)O[C@H]2[C@H]1CC/C(Cn1cc(-c3cc(C(F)(F)F)cc(C(F)(F)F)c3)nn1)=C\CC[C@@]1(C)O[C@@H]21
active: HCT-15 colon -90.6% | HT29 colon -86% | SNB-75 CNS -96.6% | U251 CNS -97.6% | PC-3 prostate -81% | SK-MEL-5 melanoma -99.5% | UACC-62 melanoma -76.6% | LOX IMVI melanoma -87.1% | SK-MEL-28 melanoma -82.7% | SK-MEL-2 melanoma -84.1% | EKVX NSCLC -97.1% | SN12C renal -77.5% | UO-31 renal -96.3% | TK-10 renal -99.4% | ACHN renal -92.6% | CAKI-1 renal -95.3% | A498 renal -94.5% | CCRF-CEM leukemia -32.9% | MOLT-4 leukemia -28.2%

O=C1Nc2ccccc2/C1=C/c1cn(C[C@@H](O)Cn2c3ccccc3c(=O)c3ccccc32)c2ccccc12
inactive: HCT-15 colon 73.9% | HT29 colon 77.8% | SNB-75 CNS 63.6% | U251 CNS 75.2% | PC-3 prostate 51.1% | SK-MEL-5 melanoma 67.1% | UACC-62 melanoma 69.2% | LOX IMVI melanoma 69.1% | SK-MEL-28 melanoma 95.4% | SK-MEL-2 melanoma 79.9% | EKVX NSCLC 73.1% | SN12C renal 73.7% | UO-31 renal 30.4% | TK-10 renal 90.6% | ACHN renal 65.5% | A498 renal 91.1% | CCRF-CEM leukemia 70.5% | MOLT-4 leukemia 62.6%

From PubChem BioAssay (NCI)
